These results are taken from PubChem BioAssay (EPA / NIEHS).

Experiment [1] in a line: Tanguay_ZF_120hpf_PE_legacy: (Legacy) Oregon State University Tanguay Lab 120 Hour Post-fertilization zebrafish Assay for Pericardial Edema (AID 2283640). An outline of the steps: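 Static waterborne exposure, 5D wild-type embryos, 28C, to 120 hpf; final DMSO 0.64% (vol/vol). Binary PE call at 120 hpf by brightfield; fitted upward vs DMSO baseline. 5uM trimethyltin chloride as positive control.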

Experiment [2] can be described thus: Tanguay_ZF_120hpf_BRAI_legacy: (Legacy) Oregon State University Tanguay Lab 120 Hour Post-fertilization zebrafish Assay for Brain Malformation (AID 2283641). An outline of the steps: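 Read-out: binary brain morphology call at 120 hpf (brightfield), fitted in gain-of-signal direction vs DMSO. Wild-type Tropical 5D embryos, static exposure, 28C, 0.64% DMSO final; 5uM trimethyltin chloride as positive control.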

Experiment [3] in a line: Tanguay_ZF_120hpf_SOMI_legacy: (Legacy) Oregon State University Tanguay Lab 120 Hour Post-fertilization zebrafish Assay for Somite Malformation (AID 2283647). In short, it runs like this:
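Binary brightfield scoring of somite defects at 120 hpf in 5D wild-type larvae; one dechorionated embryo per well, static exposure from 6 hpf, 28C, sealed and dark. Final DMSO 0.64%; trimethyltin chloride 5uM positive control.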

Experiment [4] in a line: Tanguay_ZF_120hpf_PFIN_legacy: (Legacy) Oregon State University Tanguay Lab 120 Hour Post-fertilization zebrafish Assay for Pectoral Fin Malformation (AID 2283648).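 Further: each larva judged yes or no for fin defect by brightfield with dead larvae skipped.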 In short, it runs like this: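 Dechorionated Tropical 5D wild-type zebrafish embryos, one per well, statically exposed from 6 to 120 hpf at 28C with 0.64% DMSO final. Pectoral fin malformation scored present/absent by brightfield at 120 hpf; not scored in dead embryos.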

Experiment [5] in a line: Tanguay_ZF_120hpf_CFIN_legacy: (Legacy) Oregon State University Tanguay Lab 120 Hour Post-fertilization zebrafish Assay for Caudal Fin Malformation (AID 2283649). An outline of the steps: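 Dechorionated 5D wild-type zebrafish, static exposure 6–120 hpf, 28C, sealed and dark, 0.64% v/v DMSO final. Binary fin-malformation call at 120 hpf, brightfield; gain of signal vs DMSO baseline.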

Experiment [6] in a line: Tanguay_ZF_120hpf_PIG_legacy: (Legacy) Oregon State University Tanguay Lab 120 Hour Post-fertilization zebrafish Assay for Pigmentation Malformation (AID 2283650). An outline of the steps: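 Dechorionated Tropical 5D wild-type embryos, one per well from 6 hpf, statically exposed at 28C in the dark until 120 hpf, 0.64% DMSO final. Pigmentation scored present/absent by brightfield microscopy; dead embryos not scored; fitted versus DMSO.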

Experiment [7] can be described thus: Tanguay_ZF_120hpf_CIRC_legacy: (Legacy) Oregon State University Tanguay Lab 120 Hour Post-fertilization zebrafish Assay for Circulatory Malformation (AID 2283651). In short, it runs like this:
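Dechorionated wild-type 5D zebrafish embryos, one per well, statically exposed from 6 to 120 hpf at 28C with 0.64% DMSO; circulatory malformation scored present/absent by brightfield microscopy at 120 hpf, dead embryos excluded.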

Experiment [8] in a line: Tanguay_ZF_120hpf_SWIM_legacy: (Legacy) Oregon State University Tanguay Lab 120 Hour Post-fertilization zebrafish Assay for Swim Bladder Malformation (AID 2283654).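 Further: swim bladder malformation in each larva scored yes or no under brightfield.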 In short, it runs like this:
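Dechorionated wild-type Tropical 5D zebrafish embryos, one per well from 6 hpf, were statically exposed at 28C until 120 hpf in 0.64% DMSO. Swim bladder malformation scored as present/absent by brightfield microscopy; not scored in dead larvae.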

Experiment [9] is described as follows: Tanguay_ZF_120hpf_TRUN_legacy: (Legacy) Oregon State University Tanguay Lab 120 Hour Post-fertilization zebrafish Assay for Truncated Body (AID 2283655). An outline of the steps: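 Whole-embryo zebrafish screen: dechorionated 5D embryos, static exposure 6–120 hpf, 28C, sealed foil-covered plates, 0.64% DMSO. Binary truncation call; gain of signal versus DMSO baseline.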

For experiment [10], the system named is Thyroperoxidase (TPO), gene 54314. Put plainly: CCTE_Simmons_AUR_rTPO: CCTE's Amplex UltraRed Assay for Thyroperoxidase (TPO) Inhibition, Simmons Lab (AID 2283662).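 Further: potency for loss of signal meaning inhibition of peroxidase activity.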 In short, it runs like this:
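Cell-free peroxidase activity assay using rat thyroid gland microsomes with excess H2O2 (300 uM) and 25 uM Amplex UltraRed. Compounds tested from 5 nM to 87.5 uM; fluorescence measured after 30 min at 37C, analysed relative to DMSO baseline.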

The nature of experiment [11]: CCTE_Simmons_CellTiterGLO_HEK293T: Viability Assessment in CCTE's Assays for Thyroperoxidase (TPO) Inhibition, Simmons Lab (AID 2283665).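 On AC50: cells exposed to compound for 24 h before readout; actives reduce ATP signal below DMSO vehicle meaning cytotoxicity.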 An outline of the steps: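 HEK293T cells in DMEM with 1% FBS, dosed 24 h at 37C with 8 concentrations, 5 nM–87.5 uM final, 0.5% DMSO. ATP measured by CellTiter Glo luminescence; loss of signal vs DMSO, three biological replicates.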
Background: ATP-based viability assays read luminescence as a measure of living cells.

Experiment [12] can be described thus: Tanguay_ZF_120hpf_TR_legacy: (Legacy) Oregon State University Tanguay Lab 120 Hour Post-fertilization zebrafish Assay for Touch Response (AID 2283667). An outline of the steps:
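Tropical 5D wild-type zebrafish embryos statically exposed to 120 hpf at 28°C, sealed and dark-covered, 0.64% DMSO final; touch response scored as present/absent by brightfield microscopy at 120 hpf. Trimethyltin chloride 5 uM positive control; dead embryos not scored.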

Experiment [13] can be described thus: CCTE_Padilla_ZF_144hpf_TERATOSCORE: (Legacy) CCTE's 144 Hour Post-fertilization zebrafish Assay Teratoscore, Padilla Lab (AID 2283679; active means hit-call score of the fitted dose curve at least 0.9, where 1 is the maximum; inactive means score below 0.9;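 on AC50: zebrafish embryos with chorions exposed by immersion from 6-8 hpf to 5 dpf with daily renewal; teratogenicity score from eye scoring of death hatching and malformations at 144 hpf; higher score means more developmental defects relative to DMSO baseline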). In short, it runs like this:
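Larvae scored by eye at 144 hpf for death, hatching and malformations after a day in clean Hanks'. Before that, daily-renewed exposure at 80 uM (0.4% DMSO, 26C) from roughly 6-8 hpf through 5 dpf, 4 embryos per chemical.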

Experiment [14] in a line: STM_H9_OrnithineISnorm_perc: Stemina devTOX quickPredict H9 human embryonic stem cell (hESC)-based Assay for Ornithine (ORN) Metabolite Biomarker, Normalized (AID 2283712; active means hit-call score of the fitted dose curve at least 0.9, where 1 is the maximum; inactive means score below 0.9;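 further: ornithine released into spent medium during last day measured by mass spectrometry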). In short, it runs like this: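 Undifferentiated H9 hESCs exposed 72 h with daily media and compound renewal; final 24-h conditioned medium analysed by UPLC-HRMS. Ornithine peak area normalised to spiked C13 standard and to median 0.1% DMSO control; viability by CellTiter-Fluor.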

A short description of experiment [15]: Tanguay_ZF_120hpf_NC_legacy: (Legacy) Oregon State University Tanguay Lab 120 Hour Post-fertilization zebrafish Assay for Notochord and Tail Malformation (AID 2283656). In short, it runs like this: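 Dechorionated Tropical 5D wild-type zebrafish embryos, one per well from 6 hpf, statically exposed to 120 hpf at 28C in 0.64% DMSO final. Notochord distortion scored present/absent by brightfield; dead embryos excluded.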

Read-out in experiment [16]: solute carrier (SLC22A6), SLC22A6 (gene 9356)
As to the kind of experiment: LTEA_HepaRG_SLC22A6: Life Technologies and Expression Analysis (LTEA) Assay for solute carrier (SLC22A6) using HepaRG (AID 2283653; active means hit-call score of the fitted dose curve at least 0.9, where 1 is the maximum; inactive means score below 0.9). To be noted: mRNA level, 48 h; actives raise or lower the signal. An outline of the steps:
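HepaRG, human liver line; 48 h chemical exposure; 8-pt half-log series from 100 uM in 0.5% DMSO, duplicate wells. Readout: TaqMan qRT-PCR of SLC22A6 mRNA, housekeeping-normalised; bidirectional curve fit vs DMSO baseline.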

Read-out in experiment [17]: solute carrier (SLC10A1), SLC10A1 (gene 6554)
As to the kind of experiment: LTEA_HepaRG_SLC10A1: Life Technologies and Expression Analysis (LTEA) Assay for solute carrier (SLC10A1) using HepaRG (AID 2283657; active means hit-call score of the fitted dose curve at least 0.9, where 1 is the maximum; inactive means score below 0.9). To be noted: mRNA level, 48 h; actives raise or lower the signal. An outline of the steps:
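HepaRG cells (single lot) exposed 48 h in serum-free induction medium, 8-point half-log series from 100 uM top in 0.5% DMSO, duplicate. SLC10A1 mRNA by qRT-PCR normalised to ACTB, GAPDH, POLR2A; bidirectional fit versus DMSO.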

Read-out in experiment [18]: matrix metalloproteinase-1 (MMP1), MMP1 (gene 4312)
Put plainly: LTEA_HepaRG_MMP1: Life Technologies and Expression Analysis (LTEA) Assay for matrix metalloproteinase-1 (MMP1) using HepaRG (AID 2283658; active means hit-call score of the fitted dose curve at least 0.9, where 1 is the maximum; inactive means score below 0.9). To be noted: mRNA level, 48 h; actives raise or lower the signal. An outline of the steps: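 MMP1 transcript read by TaqMan qRT-PCR (Fluidigm array) after 48 h chemical exposure of HepaRG cells in serum-free induction medium. Eight-point half-log series, top 100 uM, 0.5% DMSO vehicle. Bidirectional curve fit against DMSO baseline.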

Read-out in experiment [19]: Cytochrome P450 (CYP24A1_1), CYP24A1 (gene 1591)
Put plainly: LTEA_HepaRG_CYP24A1_1: Life Technologies and Expression Analysis (LTEA) Assay for Cytochrome P450 (CYP24A1_1) using HepaRG (AID 2283671; active means hit-call score of the fitted dose curve at least 0.9, where 1 is the maximum; inactive means score below 0.9). To be noted: mRNA level, 48 h; actives raise or lower the signal. An outline of the steps:
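Differentiated human HepaRG cells in serum-free induction medium, exposed 48 h in duplicate to eight half-log concentrations from 100 uM top, 0.5% DMSO. Transcript measured by TaqMan qRT-PCR, normalised to ACTB, GAPDH, POLR2A; bidirectional fitting versus DMSO.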

SMILES strings stand for the structures. Results filed as inconclusive are left out. Activity calls are given as the source filed them. How the source made its calls, unless noted: active means hit-call score of the fitted dose curve at least 0.9, where 1 is the maximum; inconclusive means response in the unintended direction; inactive means score below 0.9.

For orientation: AC50 means the concentration giving half of the maximal activity seen. For `Cc1ccc(C(C)(C)C)c(O)c1`, the compound was called inactive in experiment [1], in experiment [2], in experiment [3], in [4], in experiment [5] and in experiment [6]. For the same compound, the compound was called inactive in [7], in experiment [8], in experiment [9], in [12] and in [14]. Further, the half-maximal activity concentration (AC50) is 30 µM (active) in experiment [10], 22.3 µM (active) in experiment [11] and 92.9 µM (active) in experiment [13].

As to `O=C(NS(=O)(=O)/C=C/c1cccs1)c1ccc(F)cc1Br`, the compound was classed as inactive in experiment [1], in experiment [2], in experiment [3], in [4], in experiment [5] and in [6]. Also, the outcome in experiment [8], in [9], in experiment [15], in experiment [12] and in experiment [13] was inactive.

For `CCCCCCCCCCCCCCCCO`, the result in [1], in [2], in experiment [3], in [4], in experiment [5] and in experiment [6] was inactive. The compound was called inactive in experiment [7], in experiment [8], in [9], in experiment [15], in experiment [12] and in [14].

Turning to `Cc1cn([C@H]2C=C[C@@H](CO)O2)c(=O)[nH]c1=O`, the call in experiment [1], in experiment [2], in experiment [3], in experiment [4], in [7] and in [8] was inactive. The compound was classed as inactive in experiment [15], in experiment [12] and in experiment [14].

As for `CC(=O)OC1CC(C)OC(C)O1` (configuration not stated), the outcome in experiment [1], in experiment [2], in experiment [3], in experiment [4], in [5] and in experiment [6] was inactive. Also, the call in experiment [7], in experiment [8], in experiment [9], in experiment [15] and in experiment [12] was inactive.

In the case of `CCc1nc(N)nc(N)c1-c1ccc(Cl)cc1`, the compound was classed as inactive in [1], in experiment [2], in experiment [3], in experiment [4], in experiment [5] and in experiment [6]. Also, the call in experiment [7], in experiment [9] and in [15] was inactive. For the same compound, the AC50 in experiment [13] was 64.5 µM (active); in experiment [14], 30.7 µM (active).

On to `OCC(O)CO`, for which the outcome in experiment [1], in experiment [2], in experiment [3], in experiment [4], in experiment [5] and in [6] was inactive. In addition, the outcome in experiment [7], in experiment [8], in [9], in experiment [15] and in [12] was inactive.

For the compound `CCCCc1nc2cccnc2n1Cc1ccc(-c2ccccc2-c2nnn[nH]2)cc1`, the result in experiment [1], in [2], in [3], in [4], in experiment [5] and in experiment [6] was inactive. Moreover, the call in [7], in [8], in experiment [9] and in experiment [13] was inactive.

For `Cc1occc(=O)c1O`, the result in experiment [1], in [2], in experiment [3], in [4], in [5] and in experiment [6] was inactive. In addition, the compound was called inactive in experiment [7], in [16], in experiment [8], in experiment [9], in experiment [15] and in [17]. The call in experiment [18], in experiment [11], in [12] and in [19] was inactive. Further, the AC50 in experiment [10] is 21.7 µM (active).

As for `C/C=C/C=C/C(=O)O`, the result in experiment [1], in experiment [3], in experiment [4], in experiment [5], in [6] and in experiment [7] was inactive. Further, the compound was classed as inactive in experiment [8], in experiment [15] and in [12]. Further, the AC50 in [10] and in experiment [11] was 48.8 µM (active) in each case.
